Paper PMC5540273 (PLoS ONE, 2017)

These molecules were tested on T1, PIP5K2C.
T1 construct: gene PIP4K2C
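Further: kd values determined as follow-up on hits from a single-replicate KINOMEscan panel screen.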

**Q.** How did the Kd turn out when `O=C(c1ccc(-c2cc(-c3c[nH]nc3-c3ccccn3)ccn2)cc1)N1CCCC1` [GW792479] was run?
**A.** The Kd was 21 nM.

**Q.** How did the Kd turn out when `CNc1nccc(-c2c(-c3ccc(F)cc3)ncn2C2CCN(C)CC2)n1` [SB-222903] was run?
**A.** Its Kd is 39 nM.

**Q.** For `CCc1nc(-c2cccc(C)c2)c(-c2ccnc(NC(=O)c3ccccc3)c2)s1`, which Kd is on record?
**A.** Its Kd is 4100 nM.

**Q.** Which Kd does the source give for `CN1CCC(n2cnc(-c3ccc(F)cc3)c2-c2ccnc(NC3CCNCC3)n2)CC1` [SB-229482] here?
**A.** Its Kd is 220 nM.
